Compound activity as filed in PubChem.
Sampled rows, rich in hits. Any-hit rate of the full collection: about 3.5%.
PPC-1+TRAIL kill: compounds killing PPC-1 cancer cells with TRAIL present, primary screen, TRAIL potentiator project, ATPLite luminescence, uHTS. PPC-1 cells + TRAIL, ATPLite viability luminescence. cell killing (% activity), % at 4 µM or 5 µM. 0.41% of 220,000 active;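 active means cell killing above 50% in the first pass at 4 µM, then a duplicate retest at 5 µM averaging 50% or more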;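 further: plate controls were cells with TRAIL plus DMSO for no effect and medium-only wells lacking cells for full effect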
TROY signal inh: inhibitors of TROY-driven NF-kB signaling, primary screen, Q293 LMP1-TROYcd cells, NF-kB luciferase, uHTS; Q293 LMP1-TROYcd NF-kB luciferase reporter, 4 h; inhibition, % at 10 µM; 0.98% of 360,000 active;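 active means compounds whose plate-normalised and pattern-corrected inhibition of the luciferase reporter signal at the single screening dose is 50% or more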
HSP90 inh: HSP90 inhibitors, primary screen, cell lysate, luminescence; Rabbit reticulocyte lysate, luciferase refolding luminescence, 3 h; inhibition, % at 5.6 µM; 0.91% of 290,000 active; AID 1789, 2009;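 active means inhibition above the screen-wide mean plus 3 SD, computed separately per campaign, cut at about 16% in these data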;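 further: 0% = DMSO wells and 100% = 60 µM geldanamycin wells; inhibitors lower the luminescence because luciferase stays unfolded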
TWEAK-Fn14 inh: inhibitors of TWEAK-Fn14 signaling, primary screen, luciferase reporter cells, uHTS; TWEAK-stimulated Fn14 reporter cells, luciferase luminescence, 8 h; AID 1159606, 2016; 2% of 360,000 active; inhibition, % at 10 µM; in the data active means inhibition above about 50%
Platelet DG rel: inhibitors of platelet dense granule secretion, primary screen, cell-based, MLPCN, human platelets; human platelet-rich plasma, SFLLRN dense granule ATP release, luminescence; inhibition, %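 (compounds screened at 7.5 µM in platelet-rich plasma)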; 0.22% of 300,000 active; AID 1663, 2009;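 active means mean replicate score, as percent of positive control, at or above 50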
TRAIL sens C8: viability loss with TRAIL in NB7+C8 cells, primary screen, TRAIL sensitizer project, cell-based, ATPlite luminescence | inhibition (viability loss, TRAIL sensitization), % at 10 µM | 1% of 360,000 active;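 active means compounds causing at least 50% loss of cell viability in the single-dose screen, relative to plate controls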
HSP90 inh confirm: HSP90 inhibitors, confirmation, cell lysate, luminescence | inhibition, % at 5.9 µM | rabbit reticulocyte lysate, luciferase refolding luminescence, 3 h | 64% of 2,300 active | AID 1846, 2009 | shares compounds with HSP90 inh; in the data active means inhibition above about 18%;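 further: 0% = vehicle wells and 100% = reference inhibitor wells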
FLuc counter: firefly luciferase inhibitors, HSP90 counter-screen, confirmation, artefact control for HSP90 inhibitor project, biochemical, luminescence, triplicate | AID 1847, 2009 | purified native firefly luciferase | inhibition, % at 5.9 µM | 48% of 2,300 active | shares compounds with HSP90 inh;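 active means inhibition above the mean inhibition of all tested sample wells plus 3 SD, cut at about 10% in these data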;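 further: 0% = DMSO with luciferase and 100% = wells lacking luciferase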
Target sequence (P08659 whole entry, looked up): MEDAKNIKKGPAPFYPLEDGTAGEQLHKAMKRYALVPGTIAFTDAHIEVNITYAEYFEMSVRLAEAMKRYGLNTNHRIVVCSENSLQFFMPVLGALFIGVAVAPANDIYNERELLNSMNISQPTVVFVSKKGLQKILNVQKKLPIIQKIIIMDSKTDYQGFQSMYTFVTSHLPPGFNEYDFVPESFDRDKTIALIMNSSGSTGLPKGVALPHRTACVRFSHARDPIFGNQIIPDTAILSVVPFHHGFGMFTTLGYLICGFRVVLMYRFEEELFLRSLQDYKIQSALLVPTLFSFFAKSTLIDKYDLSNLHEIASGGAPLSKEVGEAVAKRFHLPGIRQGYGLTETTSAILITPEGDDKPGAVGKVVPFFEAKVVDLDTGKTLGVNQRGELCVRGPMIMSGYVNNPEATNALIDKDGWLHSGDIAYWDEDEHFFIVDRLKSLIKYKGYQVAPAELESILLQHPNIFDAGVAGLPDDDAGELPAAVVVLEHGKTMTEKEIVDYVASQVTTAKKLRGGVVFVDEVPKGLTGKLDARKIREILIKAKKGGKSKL
* = called active by the depositor; ? = inconclusive; / = no result shown.

SMILES | PPC-1+TRAIL kill | TROY signal inh | HSP90 inh | TWEAK-Fn14 inh | Platelet DG rel | TRAIL sens C8 | HSP90 inh confirm | FLuc counter
Cc1ccc(C(=O)NCC(=O)Nc2ccc3c(c2)OCCO3)cc1 | / | -26 | / | -6 | -19 | 14 | / | /
CC(C)OP(=O)(c1ccc(N(C)C)cc1)C(O)c1ccc(N(C)C)cc1 (stereo not drawn) | / | 1 | 30* | -9 | -1 | -18 | -5 | -7
CC(C)(C)n1ncc2c(=O)n(CC(=O)NCc3ccccc3)cnc21 | 11 | 45 | 21* | 84* | -4 | 12 | 37* | 34*
O=C(O)c1ccc(N=Nc2c(O)ccc3ncccc23)cc1 | / | -16 | 54* | 59* | 8 | -1 | 54* | 20*
CCOc1ccc(/C=N/OCC(=O)Nc2cc(S(=O)(=O)N3CCOCC3)ccc2OC)cc1 | / | -6 | / | -1 | -3 | 17 | / | /
Cc1ccccc1NS(=O)(=O)c1ccc(C(=O)NCC2CCCO2)cc1 (stereo not drawn) | / | -18 | / | 2 | 19 | -13 | / | /
O=C(CCCc1ccccc1)Nc1cccc(C(=O)O)c1 | 19 | -15 | 61* | -4 | 3 | 13 | 71* | 75*
COc1cc(NC(=O)COC(=O)c2cnccn2)c(C)cc1[N+](=O)[O-] | 5 | 2 | 3 | 6 | -2 | -14 | / | /
CCC(CC)C(=O)N(C)c1c(C)nc2c(OCC=C(C)C)cccn12 | / | 10 | / | -20 | / | 1 | / | /
CN1C(=O)C2(C(C#N)=C(N)N(c3ccc(Cl)cc3)C3=C2C(=O)CC(C)(C)C3)c2ccccc21 (stereo not drawn) | 26 | 15 | 37* | 11 | -1 | -6 | -3 | -5
C=CCNc1nc(-c2ccc3c(c2)OCCO3)cs1 | / | -22 | 19* | -17 | -5 | 21 | 33* | 32*
Cc1cc(C)nc(N/N=C/c2cc(Br)ccc2O)n1 | 25 | -24 | -3 | -5 | 8 | 11 | / | /
COc1ccc(/C=N/Nc2nc3ccccc3[nH]2)c(OC)c1OC | 21 | 73* | 27* | 78* | 0 | 12 | 54* | 62*
COc1ccc(C2=Nn3c(nnc3-c3ccccc3Cl)SC2)cc1OC1CCOC1 (stereo not drawn) | / | -34 | / | -44 | / | 23 | / | /
COc1cc2c(cc1OC)-c1cc(N3CCc4ccccc43)nc(=O)n1CC2 | -15 | 22 | 1 | -20 | ? | -3 | / | /
CN1N=C2c3ccccc3CCC2C1c1ccc(Cl)cc1 (stereo not drawn) | 18 | 40 | 23* | 54* | 8 | -8 | 34* | 16*
CC(C)(C)c1ccc(/C=N/Nc2ccc(C(=O)O)cc2)cc1 | 0 | 59* | 58* | 93* | -2 | 17 | 86* | 83*
COc1ccc(C(=O)OCc2ccccc2F)cc1S(=O)(=O)N1CCCC1 | / | 6 | / | -13 | / | 10 | / | /
CCC1CCCCN1C(=O)CCCOc1ccccc1 (stereo not drawn) | 5 | 50* | 37* | 50* | -3 | 8 | 39* | 24*
O=C(Nc1nnc(C2CC2)s1)c1cc(S(=O)(=O)N2CCN(c3ccccc3)CC2)ccc1Cl | 1 | -8 | 0 | 17 | 10 | 1 | / | /
CCOc1ccc(CN2CCN(CCCc3ccccc3)CC2CCO)cc1 (stereo not drawn) | / | 16 | -3 | -1 | -7 | -6 | / | /
CCCCCC(=O)N1C[C@@H](n2cc(COC(=O)c3ccccc3)nn2)[C@H](O)C[C@@H]1c1ccc(Cl)cc1 | / | 1 | / | 9 | / | 16 | / | /
N/C(=N\OC(=O)c1cccc([N+](=O)[O-])c1)c1ccccn1 | 21 | 9 | -2 | 23 | 0 | 16 | / | /
CCCNC(=O)Nc1ccc(C(F)(F)F)cc1 | -12 | -33 | -3 | -15 | -1 | 10 | / | /
Cc1ccc(-c2nc3nc4ccccc4nc3n2Cc2ccco2)cc1 | 27 | 74* | 47* | 90* | / | 16 | 20* | 0
SMILES | PPC-1+TRAIL kill | TROY signal inh | HSP90 inh | TWEAK-Fn14 inh | Platelet DG rel | TRAIL sens C8 | HSP90 inh confirm | FLuc counter
N#C/C(=C\c1ccc(-c2ccc(C(=O)O)cc2)o1)C(=O)Nc1ccc(F)cc1 | / | -17 | -3 | 6 | -3 | 14 | / | /
COc1cc(-c2cc3nc(NCc4cccs4)ccn3n2)cc(OC)c1OC | / | 20 | / | 41 | / | 7 | / | /
CC(C)(C)c1ccc(-c2nc3cc(N)ccc3o2)cc1 | / | 64* | 31* | 69* | 10 | 72* | 42* | 45*
O=C(O)CCC(=O)Nc1ccc(N=Nc2ccccc2)cc1 | 25 | -18 | -2 | -18 | 4 | -2 | / | /
O=C(Oc1ccc2ccccc2c1)C1CCC1 | / | 11 | 37* | 5 | -5 | -4 | -3 | -16
C[C@@H]1CN([C@@H](C)CO)C(=O)CCCn2nncc2CO[C@H]1CN(C)C(=O)Nc1ccnc(N2CCOCC2)c1 | / | -5 | / | 13 | / | 9 | / | /
CN1CCN(c2ccc(NC(=O)c3ccc4ccccc4c3)cc2)CC1 | / | 65* | 25* | 78* | -6 | 45 | 31* | 28*
C#CCOCCOCCOCCNc1nc(N2CCN(C(=O)[C@H](CCCCN)n3cc([C@@H](N)C(C)CC)nn3)CC2)nc(N2CCN(C(=O)[C@H](Cc3cc4ccccc4[nH]3)n3cc([C@@H](N)CC(C)C)nn3)CC2)n1 (stereo partly drawn) | 2 | -6 | 21* | 6 | -5 | -11 | 2 | -8
COC(=O)c1cn[nH]c1NC(=S)Nc1ccc(C)cc1Cl | 18 | 73* | 36* | 66* | 3 | 7 | 41* | 41*
Cn1sccc1=O | / | 9 | / | 0 | / | -3 | / | /
CCN(CC)CCN(C(=O)c1ccc(Br)s1)c1nc2cc3c(cc2s1)OCCO3 | 7 | -34 | 51* | 0 | -5 | -13 | -3 | -17
CS(=O)(=O)N(CC(=O)O)c1ccc(Oc2ccccc2)cc1 | 18 | -13 | 17* | 1 | 13 | 5 | 3 | -3
CCCOc1ccc(-c2c(=O)n(OCC(=O)OCC)c3ccccc3[n+]2[O-])cc1 | / | -9 | -3 | -37 | 5 | 25 | / | /
O=C1C(Cl)=C(O)C2(Cl)C(Cl)=C(Cl)C12Cl (stereo not drawn) | / | 7 | / | 1 | / | 1 | / | /
O=C(NC(NC(=S)Nc1cccc(C(=O)O)c1)C(Cl)(Cl)Cl)OCc1ccccc1 (stereo not drawn) | 23 | -3 | -4 | 11 | 0 | -8 | / | /
Cc1ccc(-n2[nH]c(=O)c3cccnc32)cc1 | 14 | -4 | -4 | 8 | -3 | 9 | / | /
CN(C(=O)c1ccccc1C(=O)OCC(=O)c1ccc(F)c(F)c1)C1CCCCC1 | / | -15 | / | 9 | / | -13 | / | /
Cc1ccc(NC(=O)c2cccc3ccccc23)cc1 | / | -38 | 4 | -9 | 1 | 8 | / | /
